Test [1] in a line: qHTS assay to identify small molecule antagonists of the thyroid receptor (TR) signaling pathway - cell viability counter screen (AID 743064). Note: nearly all actives have a fitted effect of over 50% in size. Note: potency is the fitted concentration of half-maximal effect. The essentials:
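Rat GH3 pituitary tumor cells stably expressing two TR response elements driving luciferase were plated, rested 4 h, then dosed with library compounds and T3 (1 nM final). After 23.5 h at 37 °C, CellTiter-Fluor was added for 30 min and fluorescence recorded.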

The subject of test [2] is thyroid hormone receptor (rat, GH3 cells). Kind of test: qHTS assay to identify small molecule agonists of the thyroid receptor (TR) signaling pathway (AID 743066; calls by dose curve). (In general: Quantitative high-throughput screening tests each substance at several concentrations.)
Test [3] addresses Estrogen receptor (Homo sapiens) (UniProt P03372). Kind of test: qHTS assay to identify small molecule antagonists of the estrogen receptor alpha (ER-alpha) signaling pathway (AID 743069; active = well fitted curve in the direction sought with a large enough effect in the signal ratio in the repeat runs, not every such curve was filed as active; inconclusive = weak or mixed curves, or effect the other way; inactive = no such curve, though single readings can be large or run the other way; the % refers to the signal ratio; note: potency is the fitted concentration of half-maximal effect). The essentials: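 A 17beta-estradiol challenge was applied right after compound transfer to ER-alpha-UAS-bla HEK293 cells previously kept in charcoal-stripped serum. Plates stood 18 hr at 37C and 5% CO2; fluorescence was read following 2 hr FRET substrate loading at room temperature.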

Test [4] in a line: qHTS assay to identify small molecule antagonists of the estrogen receptor alpha (ER-alpha) signaling pathway - cell viability counter screen (AID 743074; calls by dose curve;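 note: HEK293 cells carrying ER-alpha-UAS-bla reporter stimulated with 17beta-estradiol; nearly all actives have a fitted effect of over 45% in size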; note: potency is the fitted concentration of half-maximal effect).
For test [5], the target named is Estrogen receptor (Homo sapiens) (UniProt P03372). Kind of test: qHTS assay to identify small molecule agonists of the estrogen receptor alpha (ER-alpha) signaling pathway (AID 743075; calls by dose curve;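 note: HEK293 GripTite cells with ER-alpha and UAS-driven beta-lactamase reporter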).
The target is the same in test [6]. Nature of the test: qHTS assay to identify small molecule agonists of the estrogen receptor alpha (ER-alpha) signaling pathway using the BG1 cell line (AID 743079). Note: nearly all actives have a fitted effect of over 20% in size.
Test [7] is described as follows: qHTS assay to identify small molecule antagonists of the estrogen receptor alpha (ER-alpha) signaling pathway using the BG1 cell line - cell viability counter screen (AID 743081).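 Note: compound given together with 17beta-estradiol as the ER stimulus; nearly all actives have a fitted effect of over 45% in size.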 Note: potency is the fitted concentration of half-maximal effect.
Test [8] can be described thus: qHTS assay to identify aromatase inhibitors - cell viability counter screen (AID 743084).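 Note: cells stimulated with testosterone during compound exposure; nearly all actives have a fitted effect of over 55% in size.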 Note: potency is the fitted concentration of half-maximal effect.
The target in test [9] is Aryl hydrocarbon receptor (Homo sapiens) (UniProt P35869). Nature of the test: qHTS assay to identify small molecule that activate the aryl hydrocarbon receptor (AhR) signaling pathway (AID 743085).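 For activation: HG2L7.5c1 human HepG2 liver cells with stably integrated DRE-driven firefly reporter; series mostly up to about 70 µM.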 Note: nearly all actives have a fitted effect of over 15% in size. Note: potency is the fitted concentration of half-maximal effect. In short, it runs like this:
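Compounds were tested in HepG2 hepatocellular carcinoma cells harbouring a stably integrated luciferase gene under control of 20 DREs. Increased reporter signal after 24 h treatment at 37C was taken as AhR activation.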

Test [10] in a line: qHTS assay to identify small molecule antagonists of the peroxisome proliferator-activated receptor gamma (PPARg) signaling pathway - cell viability counter screen (AID 743194). Note: nearly all actives have a fitted effect of over 55% in size. In short, it runs like this:
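PPARg-UAS-bla HEK293H cells were plated, rested 5 h at 37 C, then treated with compounds plus rosiglitazone (50 nM final) for 17 h at 37 C; viability was then read by CellTiter-Glo luminescence after 30 min at room temperature.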

The nature of test [11]: qHTS assay for small molecule agonists of the antioxidant response element (ARE) signaling pathway (AID 743202; active = well fitted activation curve with a large enough effect in the signal ratio in the repeat runs, not every such curve was filed as active; inconclusive = weak or mixed curves, or effect the other way; inactive = no such curve, though single readings can be large or run the other way; the % refers to the signal ratio; note: potency is the fitted concentration of half-maximal effect). In short, it runs like this:
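Following a 16 h, 37 C exposure of reporter HepG2 cells (ARE-driven beta-lactamase, 2,000 cells/well) to compounds, FRET substrate was applied for 2 h at room temperature and fluorescence intensity recorded.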

A short description of test [12]: qHTS assay for small molecule agonists of the antioxidant response element (ARE) signaling pathway - cell viability counter screen (AID 743203; calls by dose curve; note: nearly all actives have a fitted effect of over 55% in size). The essentials:
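ATP content via CellTiter-Glo luminescence served as the viability measure. Cells: ARE-bla HepG2, 2,000 per well. Exposure: 16 hrs, 37C/5% CO2.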

The nature of test [13]: qHTS assay for small molecule activators of the heat shock response signaling pathway - cell viability counter screen (AID 743209). Note: nearly all actives have a fitted effect of over 50% in size. In short, it runs like this: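 Compounds dissolved in DMSO were added to overnight-plated HSE-bla HeLa cells and left 5 h at 37 C. Cell viability was quantified by luminescence using CellTiter-Glo.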
A short description of test [14]: qHTS assay for small molecule activators of the heat shock response signaling pathway (AID 743210; active = well fitted activation curve with a large enough effect in the signal ratio in the repeat runs, with a control signal flat, not every such curve was filed as active; inconclusive = weak or mixed curves; the % refers to the signal ratio; note: series mostly up to about 63 µM). In short, it runs like this:
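Heat shock element–beta-lactamase HeLa reporter cells; qHTS with compounds for 5 h at 37 C; detection by FRET substrate fluorescence after 2.5 h at RT.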

Test [15] in a line: qHTS assay to identify small molecule antagonists of the thyroid receptor (TR) signaling pathway (AID 743065). Note: nearly all actives have a fitted effect of over 55% in size. Note: potency is the fitted concentration of half-maximal effect. In short, it runs like this: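 GH3.TRE-Luc rat pituitary cells carrying two TR response elements driving luciferase were plated for 4 h, given compound plus 1 nM T3 (final), and incubated 23.5 h at 37 C. ONE-Glo luminescence measured reporter inhibition; CellTiter-Fluor fluorescence tracked cytotoxicity.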

Another test addresses Aromatase (Homo sapiens) (UniProt P11511). Kind of test: qHTS assay to identify aromatase inhibitors (AID 743083).
A short description of test [16]: qHTS assay to identify small molecule that activate the aryl hydrocarbon receptor (AhR) signaling pathway - cell viability counter screen (AID 743086).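 Note: HepG2 liver cells carrying the AhR DRE luciferase reporter; series mostly up to about 70 µM; nearly all actives have a fitted effect of over 45% in size.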 In short, it runs like this:
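HepG2-AhR-luc (HG2L7.5c1) cells, 4000/well, were preincubated 5 h at 37C, exposed to compound in qHTS format for 24 hr at 37C, then given CellTiter-Fluor for 30 min; viability was read as fluorescence in the reporter wells.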

Test [17] deals with Peroxisome proliferator-activated receptor gamma (Homo sapiens) (UniProt P37231). Nature of the test: qHTS assay to identify small molecule agonists of the peroxisome proliferator-activated receptor gamma (PPARg) signaling pathway (AID 743094; active = well fitted activation curve with a large enough effect in the signal ratio in the repeat runs, not every such curve was filed as active; inconclusive = weak or mixed curves, or effect the other way; inactive = no such curve, though single readings can be large or run the other way; the % refers to the signal ratio). In short, it runs like this: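 Agonism was assessed in a beta-lactamase reporter system, HEK293H cells with a stably integrated UAS-bla construct under PPARg control; the 17 h treatment at 37C preceded a 1 h room-temperature FRET substrate read.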

Test [18] can be described thus: qHTS assay to identify small molecule antagonists of the estrogen receptor alpha (ER-alpha) signaling pathway using the BG1 cell line (AID 743080; calls by dose curve;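 note: BG1 cells stimulated with 17beta-estradiol alongside compound; nearly all actives have a fitted effect of over 25% in size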; note: potency is the fitted concentration of half-maximal effect). The essentials:
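Endogenous full-length ER-alpha in BG1-Luc-4E2 cells drives a stably integrated 4×ERE luciferase gene; compounds were tested against 17beta-estradiol over 21.5 h, with luminescence and multiplexed viability fluorescence recorded.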

Molecules are shown by their SMILES. Values joined by “and” are separate entries in the source; they are usually repeats but may differ in a detail not shown here. Equal entries are not always repeated. Where a structure was tested more than once in an assay, its records may differ in their call. Active and inactive are the calls of the source. Unless noted, calls come from the whole dose curve; as a rule, active = well fitted curve in the direction sought with a large enough effect in the repeat runs; inconclusive = weak or mixed curves; inactive = no such curve, though single readings can be large; an effect the other way counts as inactive or inconclusive.

Chain of Aryl hydrocarbon receptor (Homo sapiens) (P35869 whole entry, looked up): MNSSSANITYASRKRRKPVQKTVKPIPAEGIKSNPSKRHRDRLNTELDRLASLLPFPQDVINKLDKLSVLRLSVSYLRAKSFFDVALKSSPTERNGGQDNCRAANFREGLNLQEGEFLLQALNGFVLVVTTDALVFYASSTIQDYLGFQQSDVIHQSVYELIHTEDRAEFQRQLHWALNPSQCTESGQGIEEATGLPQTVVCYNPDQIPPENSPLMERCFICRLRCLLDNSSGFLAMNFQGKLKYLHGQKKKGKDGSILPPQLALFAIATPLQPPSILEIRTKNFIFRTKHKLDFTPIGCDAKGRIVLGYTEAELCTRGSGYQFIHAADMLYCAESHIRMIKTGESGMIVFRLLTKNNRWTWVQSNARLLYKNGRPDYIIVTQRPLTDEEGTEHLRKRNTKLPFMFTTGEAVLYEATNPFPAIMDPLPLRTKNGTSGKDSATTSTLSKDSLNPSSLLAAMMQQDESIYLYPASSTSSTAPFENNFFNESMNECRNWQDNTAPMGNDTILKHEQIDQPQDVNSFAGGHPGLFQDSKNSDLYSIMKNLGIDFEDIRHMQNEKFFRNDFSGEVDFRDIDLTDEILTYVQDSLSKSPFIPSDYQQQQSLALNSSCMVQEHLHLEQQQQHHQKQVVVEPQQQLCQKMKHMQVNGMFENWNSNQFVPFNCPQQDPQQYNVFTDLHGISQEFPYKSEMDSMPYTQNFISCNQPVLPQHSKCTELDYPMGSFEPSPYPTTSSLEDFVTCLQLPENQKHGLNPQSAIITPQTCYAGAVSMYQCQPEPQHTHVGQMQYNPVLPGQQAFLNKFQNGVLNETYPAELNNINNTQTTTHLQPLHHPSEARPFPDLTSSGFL
Chain of Peroxisome proliferator-activated receptor gamma (Homo sapiens) (P37231 whole entry, looked up): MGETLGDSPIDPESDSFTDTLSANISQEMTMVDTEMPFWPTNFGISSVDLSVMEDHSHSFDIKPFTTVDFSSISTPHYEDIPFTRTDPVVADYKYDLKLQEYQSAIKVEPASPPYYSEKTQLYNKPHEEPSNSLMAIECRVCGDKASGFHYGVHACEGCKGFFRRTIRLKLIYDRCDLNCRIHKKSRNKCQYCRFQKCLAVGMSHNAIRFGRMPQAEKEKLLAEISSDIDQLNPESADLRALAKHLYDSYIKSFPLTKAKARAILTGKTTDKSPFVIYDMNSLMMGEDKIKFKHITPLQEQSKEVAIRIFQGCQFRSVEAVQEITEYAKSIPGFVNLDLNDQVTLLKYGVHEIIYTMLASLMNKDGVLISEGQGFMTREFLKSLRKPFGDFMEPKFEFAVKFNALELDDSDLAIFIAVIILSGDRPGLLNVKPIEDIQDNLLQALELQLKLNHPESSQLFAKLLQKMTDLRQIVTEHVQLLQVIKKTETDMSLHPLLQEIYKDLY
Chain of Aromatase (Homo sapiens) (P11511 whole entry, looked up): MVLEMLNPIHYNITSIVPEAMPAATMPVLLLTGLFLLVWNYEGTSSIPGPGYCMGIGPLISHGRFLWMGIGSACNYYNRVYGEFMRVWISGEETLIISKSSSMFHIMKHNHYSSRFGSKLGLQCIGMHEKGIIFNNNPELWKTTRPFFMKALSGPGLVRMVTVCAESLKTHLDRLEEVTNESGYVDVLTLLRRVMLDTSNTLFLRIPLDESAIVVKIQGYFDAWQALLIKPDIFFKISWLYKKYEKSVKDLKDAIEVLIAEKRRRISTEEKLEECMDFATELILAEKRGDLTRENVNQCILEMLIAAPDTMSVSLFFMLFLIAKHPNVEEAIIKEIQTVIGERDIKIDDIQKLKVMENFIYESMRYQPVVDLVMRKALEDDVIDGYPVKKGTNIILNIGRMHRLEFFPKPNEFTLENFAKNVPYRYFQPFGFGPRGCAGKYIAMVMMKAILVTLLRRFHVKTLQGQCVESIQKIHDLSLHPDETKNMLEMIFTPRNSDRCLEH
Chain of Estrogen receptor (Homo sapiens) (P03372 whole entry, looked up): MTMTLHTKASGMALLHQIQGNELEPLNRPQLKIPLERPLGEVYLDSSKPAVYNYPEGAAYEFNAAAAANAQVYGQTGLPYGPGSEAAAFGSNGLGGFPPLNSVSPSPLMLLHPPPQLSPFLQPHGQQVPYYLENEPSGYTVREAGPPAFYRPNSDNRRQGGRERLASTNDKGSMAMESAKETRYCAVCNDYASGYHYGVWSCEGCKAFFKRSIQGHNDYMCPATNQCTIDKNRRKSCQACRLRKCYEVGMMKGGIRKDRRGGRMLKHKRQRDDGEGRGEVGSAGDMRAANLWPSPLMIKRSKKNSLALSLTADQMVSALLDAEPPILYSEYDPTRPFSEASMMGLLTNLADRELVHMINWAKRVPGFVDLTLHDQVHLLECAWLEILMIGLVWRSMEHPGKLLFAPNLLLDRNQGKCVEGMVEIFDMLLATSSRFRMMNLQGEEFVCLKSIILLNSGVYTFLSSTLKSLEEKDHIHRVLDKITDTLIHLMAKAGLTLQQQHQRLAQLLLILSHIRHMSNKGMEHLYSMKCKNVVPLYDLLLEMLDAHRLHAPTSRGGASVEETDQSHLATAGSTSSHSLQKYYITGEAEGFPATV

As for `O=[N+]([O-])c1cc(N(CCO)CCO)ccc1NCCO`, the Potency in test [1] is 61 µM (active); in test [7], 48.5 µM (active); in test [8] it was 48.5 µM (active) and 61.1 µM (active). Further, the outcome in [2] and in test [14] was inactive. Besides, the Potency entry in test [3], in [4], in test [5], in test [6], in test [9] and in [10] was “inactive” in each case. Further, the Potency result in test [11], in test [12] and in test [13] was “inactive” throughout.

Consider `CC(=O)CCc1ccccc1`, for which the Potency result (in test [1]; in test [15]; in test [4]; in [7]; in the test with Aromatase (Homo sapiens); in [8]) was “inactive” each time. Besides, the Potency entry in test [16], in test [10], in [11], in test [12] and in test [13] was “inactive” in each case. Also, the result in test [2], in test [17] and in test [14] was inactive.

`CC1=CC[C@H]2C[C@@H]1C2(C)C`: the Potency result in [15], in test [3], in [4], in [5], in [6] and in test [18] was “inactive” throughout. In addition, the Potency result (in test [7]; with Aromatase (Homo sapiens); in [8]; in [16]; in test [10]; in [11]) was “inactive” each time. Besides, the Potency entry in test [12] and in test [13] was “inactive” each time. For the same compound, the compound was called inactive in [2], in test [17] and in test [14].

`CCOC(=O)C1OC1c1ccccc1` (stereo not drawn): the result in [2], in [17] and in test [14] was inactive. The Potency entry (in [4]; in [7]; in the test with Aromatase (Homo sapiens); in [8]; in test [9]; in test [16]) was “inactive” each time. Moreover, the Potency result in [10], in test [11], in test [12] and in test [13] was “inactive” throughout.

In the case of `C[C@@H]1O[C@@H](OC[C@H]2O[C@@H](Oc3c(-c4ccc(O)c(O)c4)oc4cc(O)cc(O)c4c3=O)[C@H](O)[C@@H](O)[C@@H]2O)[C@H](O)[C@H](O)[C@H]1O`, the Potency entry (in [15]; in test [4]; in test [7]; with Aromatase (Homo sapiens); in test [8]; in [9]) was “inactive” throughout. Moreover, the Potency entry in [16], in [10], in test [12] and in [13] was “inactive” throughout. Also, the call in [2] was inactive.

For `CCCCC(CC)COC(=O)CCCCCCCC(=O)OCC(CC)CCCC` (stereo not drawn), the Potency result in [1], in test [15], in test [4], in [7], in test [16] and in test [10] was “inactive” each time. Moreover, the Potency result in test [11], in test [12] and in test [13] was “inactive” throughout. The outcome in test [2] was inactive.

Regarding `Oc1c(Cl)cc(Cl)c(Cl)c1Cl`, the Potency in test [15] was 47.5 µM (active) and 30.6 µM (active); in test [3], 34 µM [inconclusive] (active); in test [4], 53.8 µM (active); in [18], “inactive and 68.6 µM (active)”. In addition, the compound was called inactive in test [2] and in test [17]. Also, the Potency entry (in [5]; in [7]; in the test with Aromatase (Homo sapiens); in [8]; in [16]; in [12]) was “inactive” throughout. Moreover, the Potency entry in test [13] was “inactive”.

On to `CNC[C@H](O)[C@@H](O)[C@H](O)[C@H](O)CO`, for which the Potency result in test [1], in [15], in test [4], in [7], in test [10] and in [11] was “inactive” each time. Further, the Potency result in [12] and in [13] was “inactive” in each case. Moreover, the outcome in test [2] was inactive.

Take `Oc1ccc2ccccc2c1`: the Potency result (in test [1]; in test [4]; in test [7]; with Aromatase (Homo sapiens); in test [8]; in [16]) was “inactive” in each case. Moreover, the Potency result in test [10], in [12] and in test [13] was “inactive” each time. Besides, the Potency in [9] is 49.7 µM (active) and 27.3 µM (active); in test [11] it was 35.2 µM (active) and 21.7 µM (active). For the same compound, the outcome in [14] was inactive.

These data come from PubChem BioAssay (Tox21).
